# From PubChem
# Hits are enriched below; roughly 2.4% of the tested compounds scored in any of these assays.
# Cruzain Triton: inhibitors of Trypanosoma cruzi cruzain with detergent; P25779; AID 1478; actives 0.43% (n = 200,000); purified cruzain, Z-FR-AMC fluorescence, 0.01% Triton; Potency, µM, without a hit: max response, negative = inhibition, hits mostly inhibitors;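 also: plate controls were neutral wells for no effect and buffer without enzyme for full effect; nearly all actives have a fitted effect of over 40% in size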
# Target sequence (P25779 123-467 limits assumed): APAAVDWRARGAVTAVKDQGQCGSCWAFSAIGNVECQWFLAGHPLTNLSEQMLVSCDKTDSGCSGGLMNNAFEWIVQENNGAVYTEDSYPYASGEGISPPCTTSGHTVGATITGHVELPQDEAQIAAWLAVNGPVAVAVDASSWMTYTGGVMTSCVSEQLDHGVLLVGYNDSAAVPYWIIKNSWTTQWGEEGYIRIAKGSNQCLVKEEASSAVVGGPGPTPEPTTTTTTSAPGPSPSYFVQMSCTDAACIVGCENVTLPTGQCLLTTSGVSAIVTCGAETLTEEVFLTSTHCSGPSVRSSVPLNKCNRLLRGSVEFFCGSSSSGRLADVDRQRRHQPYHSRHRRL
#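 In this qHTS format, compounds are incubated with 1.5 nM cruzain for 15 min at room temperature before 2 uM Z-FR-AMC is added. Release of AMC is followed at 360/450 nm, and progress is taken as the 60 s fluorescence difference.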
# Cruzain inh noDet: inhibitors of Trypanosoma cruzi cruzain without detergent | Potency, µM, for inactives: max response, negative = inhibition, actives largely listed as inhibitors | actives 2.3% (n = 200,000) | purified cruzain, Z-FR-AMC fluorescence, no detergent;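 also: plate controls were enzyme without inhibitor for no effect and buffer without enzyme for full effect; nearly all actives have a fitted effect of over 40% in size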
#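 Detergent-free condition (0.00005% Triton X-100) in acetate buffer pH 5.5 with DTT. 1.5 nM enzyme and compound were pre-mixed 15 min, then 2 uM Z-FR-AMC substrate added; reaction progress from fluorescence change between first and third reads (60 s).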
# Papain counter: papain (Carica papaya) inhibition counter-screen; actives 41% (n = 410); Potency, µM, without a hit: max response, negative = inhibition, hits mostly inhibitors; purified papain, Z-FR-AMC fluorescence cleavage; shares compounds with Cruzain Triton; AID 2161;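 also: 0% = no-compound wells and -100% = no-enzyme wells; nearly all actives have a fitted effect of over 35% in size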
# The depositor's hits bear a star; ? = inconclusive; · = no result given. Calls follow the shape of the dose curve; as a rule, active = well fitted curve in the direction sought with a large enough effect; inconclusive = small, poorly fitted or top-dose-only effect, or another doubt; inactive = no such curve, though single readings can be large; an effect the other way counts as inactive or inconclusive. Potency is read from the fitted curve at half-maximal effect.
SMILES,Cruzain Triton,Cruzain inh noDet,Papain counter
CNc1nc(C#N)nc(Nc2ccccc2)n1,·,·,2.2µM*
CN1CCN(c2ncnc3ccc(-c4ccc5c(c4)OCO5)cc23)CC1,-10%,-13%,·
CN1C(=O)C2(c3ccccc31)N(c1ccccc1)C(=O)CS2(=O)=O (configuration not stated),0%,?,·
CCOC(=O)C(C(=O)NCc1ccc(F)cc1)c1ncc(C(F)(F)F)cc1Cl (configuration not stated),4%,-1%,·
N#Cc1c(-c2ccccc2)cc(-c2ccco2)c(C#N)c1N,-3%,-22%,8%
COc1ccc(/C=N/NC(=O)c2ccc(Br)cc2)cc1Cn1cc(Cl)cn1,-5%,?,-58%
COc1ccc(NC(=S)NCCc2c[nH]c3ccccc23)cc1,-5%,6%,·
CCC(C(=O)NC1CCCCC1)n1c(SCc2ccccc2F)nc2ccncc21 (configuration not stated),13µM*,?,28µM*
CCOc1ccc2nc(NC(=O)CSc3nc4ccccc4c(=O)n3Cc3ccco3)sc2c1,2%,7.9µM*,·
CC1CN(c2oc(-c3cccs3)nc2C#N)CC(C)O1 (configuration not stated),28µM*,?,20µM*
COc1ccc(C2(C(=O)Nc3c(C)n(C)n(-c4ccccc4)c3=O)CCCC2)cc1OC,-1%,-10%,·
CCc1ccccc1NC(=O)CN1C(=O)C2CCCN2c2ncc(Cl)cc21 (configuration not stated),2%,-3%,·
Cc1ccc2cc(C(c3nnnn3C3CCCC3)N3CCN(c4ccc(F)cc4)CC3)c(=O)[nH]c2c1 (configuration not stated),-13%,-14%,·
COc1ccc(/C=N/NC(=S)Nc2ccccc2[N+](=O)[O-])cc1O,-8%,-9%,·
COCC(C)NC(=O)Cn1c(SCc2ccccc2)nc2ccccc21 (configuration not stated),·,·,-8%
COc1cc(NC(=O)N2CCC3(CC2)Nc2cc(F)ccc2-n2cccc23)cc(OC)c1OC,-7%,?,·
CCCNS(=O)(=O)c1ccc(CCC(=O)N2CCN(CC)CC2)cc1,-1%,-3%,·
N#Cc1nc(Nc2cccc3ccccc23)nc(NC2CCCC2)n1,·,·,4.5µM*
O=C(NCc1ccc(Cl)cc1)c1cc2ccccc2o1,-6%,-6%,·
COc1ccc(C(=O)NCCC(C)C)cc1S(=O)(=O)N1CCOCC1,-1%,11%,·
CCOC(=O)C1=C(C)N(CCO)C(=O)NC1c1cccc(O)c1 (configuration not stated),1%,-1%,·
N#Cc1nc(N2CCCC2)nc(N2CCCC2)n1,7.9µM*,5µM*,5.6µM*
O=C(C1CCN(S(=O)(=O)c2ccc(Cl)cc2)CC1)N1CCOCC1,7%,2%,·
CCc1nnc(NC(=O)CSc2nnc(C)n2Cc2ccccc2)s1,-1%,-2%,·
CCN(CCO)c1ncnc2c1sc1nc(C(C)C)c3c(c12)CC(C)(C)OC3,-1%,?,·
SMILES,Cruzain Triton,Cruzain inh noDet,Papain counter
Cc1ccc(-n2nc3cc(C)c(NC(=S)NC(=O)/C=C/c4ccco4)cc3n2)cc1,-5%,?,·
CC(=O)N1CCN(C(=S)c2ccc(N(C)C)cc2)CC1,1%,12%,·
COC(=O)C1=C(C)N=c2s/c(=C/c3ccoc3)c(=O)n2C1c1ccccc1 (configuration not stated),-9%,-7%,·
CCOc1nc(C#N)nc(N2CCCCC2)n1,0.56µM*,0.5µM*,2.2µM*
Cc1ccc(C)n1-c1nnc(N2CCCC(C(=O)NCc3ccc(Cl)cc3)C2)s1 (configuration not stated),-2%,8%,·
CCOC(=O)N1CCc2c(sc3c2c(=O)n(Cc2ccccc2)c(=O)n3CC(=O)Nc2cccc(CC)c2)C1,-1%,-17%,·
CCOC(=O)CCc1c(C)n(CC)c2cc(-c3ccccc3OC)nn2c1=O,-5%,6%,·
CCCc1ccc(OCCNC(=O)CC)cc1,-1%,5%,·
Cc1ccc(NC(=O)/C=C/c2ccc3c(c2)OCO3)cc1S(=O)(=O)N1CCOCC1,13µM*,20µM*,-11%
CN(Cc1ccccc1)S(=O)(=O)c1nnc(NC(=O)c2cccc(Cl)c2)s1,-2%,-17%,·
Cc1ccc(CN2CCSc3ccc(C(=O)Nc4ccc(F)cc4F)cc32)cc1,-11%,?,·
COCCNC(=O)CCCn1c(=O)c2ccccc2n(CC(=O)NCCC2=CCCCC2)c1=O,0%,15%,·
O=C(O)c1cc(C(=O)O)nc(C(=O)O)c1,7%,5%,·
COCCNC(=O)C(c1cccc(OC)c1)N(C(=O)Cn1nnc2ccccc21)c1cccnc1 (configuration not stated),4%,-2%,·
COc1ccc(C(C[N+](=O)[O-])c2c(-c3ccccc3)cc3ccccn23)c(OC)c1 (configuration not stated),-6%,?,·
O=C1N=c2ccccc2=C1c1sc(=S)n(CC2CCCO2)c1O (configuration not stated),8%,-13%,·
CCn1c2ccccc2c2cc(NC(=O)c3cccc([N+](=O)[O-])c3)ccc21,4%,-4%,·
COc1oc(-c2ccc(Cl)cc2)nc1C(F)(F)F,-7%,-6%,·
CCC(O)c1cc2c(cc1NC(=O)c1ccccc1F)OCCO2 (configuration not stated),4%,3%,·
CN1CCN(c2ncc3nc(-c4cc(F)cc(F)c4)c(=O)n(C)c3n2)CC1,-7%,24%,·
O=C(NCc1ccc2c(c1)OCO2)c1ccc2c(c1)N(Cc1c(F)cccc1Cl)C(=O)c1ccccc1S2,-2%,10µM*,-3%
Cc1ccc(CNC(=O)c2c(Nc3ccccc3C)sc(C(=O)c3ccc(F)cc3)c2N)cc1,-4%,?,·
Cc1nn(-c2ccc(S(=O)(=O)O)cc2)c(O)c1N=Nc1ccc(-c2ccc(N=Nc3ccc4c(S(=O)(=O)O)cc(S(=O)(=O)O)c(N)c4c3O)c(O)c2)cc1O.[Cu].[Cu],-6%,1%,·
CC(C)c1nc(N2CCN(C(=O)c3ccccc3)CC2)c(C#N)c2c1COC(C)(C)C2,-9%,11%,·
N#CCOc1nc(N2CCCC2)nc(N2CCCC2)n1,0%,4%,·
SMILES,Cruzain Triton,Cruzain inh noDet,Papain counter
Cc1ccc2c(c1)NC(c1cccnc1)=NC(c1ccc(F)cc1)=N2,-4%,5%,·
O=S1(=O)c2ccccc2N=NN1Cc1ccc(Cl)c(Cl)c1,22µM*,?,-15%
ClC(Cl)c1ccccc1,1%,10%,·
Cc1ccc2c(c1)C(C)(c1ccccc1)CC(C)(C)N2C(=O)c1ccc(F)cc1 (configuration not stated),0%,-4%,·
COc1ccc(CC(=O)N2CCC(Nc3nc4ccccc4n3Cc3ccc(F)cc3)CC2)cc1,-12%,4%,·
CC1=CC(=NOC(=O)/C=C/c2ccccc2)C=C(C)C1=O,2.2µM*,2.5µM*,10µM*
CN(C)[C@H]1N(C(=O)c2ccc(Br)cc2)N=C2c3ccccc3S(=O)(=O)N21,1%,15%,·
Cc1cccc(CSc2nnc3[nH]c(=O)cc(-c4ccccc4)n23)c1,-2%,11%,·
Cc1cn2c(=O)cc(COc3cccc(NC(=O)c4ccc(C(C)(C)C)cc4)c3)nc2s1,-4%,?,·
N#Cc1nc(Nc2ccccc2)nc(NC2CCCC2)n1,·,·,0.45µM*
O=c1[nH]cnc2scc(-c3cccs3)c12,-2%,4%,·
CCOC(=O)c1sc(Nc2nc3ccc(OC)cc3s2)cc1C,-4%,?,·
Cc1cc(NC(=O)CCCN2C(=O)/C(=C/c3cccs3)SC2=S)no1,-5%,?,·
